# Bioassay records as filed in PubChem.
# ATXN viability: viability counter-screen for ATXN expression inhibitors. S2 cells (HEK-293 line with an ATXN2-luciferase reporter) viability, CellTiter-Fluor protease fluorescence, 24 h. Potency, µM (doses to about 56.7 µM), usual class: cytotoxic. 400,000 compounds, 0.49% hits. AID 651635; note: nearly all actives have a fitted effect of over 40% in size
# GLP1R inv ag: inverse agonists of human GLP-1 receptor | Potency, µM (doses to about 38.3 µM), for inactives: at the highest dose activity change, negative = inhibition, actives largely listed as inhibitors | P43220 | AID 624417 | 410,000 compounds, 1.6% hits | HEK293 GLP-1R CRE-luciferase, luminescence, 24 h; GLP-1R form is constitutively active; note: % is set by controls: 0 for no effect and ±100 for the full control effect; nearly all actives have a fitted effect of over 55% in size
# Target sequence (P43220 whole entry, looked up): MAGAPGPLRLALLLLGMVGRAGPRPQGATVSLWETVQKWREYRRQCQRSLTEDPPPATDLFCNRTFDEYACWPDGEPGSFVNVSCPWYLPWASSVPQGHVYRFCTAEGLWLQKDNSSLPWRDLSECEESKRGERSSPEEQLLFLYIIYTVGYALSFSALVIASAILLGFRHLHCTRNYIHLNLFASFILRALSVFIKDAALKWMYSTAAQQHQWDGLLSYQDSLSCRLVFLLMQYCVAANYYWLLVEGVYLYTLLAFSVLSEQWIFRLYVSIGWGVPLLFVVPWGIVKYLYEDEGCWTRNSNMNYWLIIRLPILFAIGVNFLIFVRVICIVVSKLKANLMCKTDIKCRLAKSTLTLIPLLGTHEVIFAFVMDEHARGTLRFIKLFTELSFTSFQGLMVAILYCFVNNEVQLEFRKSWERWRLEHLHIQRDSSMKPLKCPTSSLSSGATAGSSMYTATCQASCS
#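 GLP-1R inverse agonism mode: basal reporter luminescence in engineered HEK293 cells measured after one day of compound exposure at 37 deg C, with a 12 min room-temperature detection step.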
# TGFb SMAD3 inh: blocks TGF-b signaling; 410,000 compounds, 1.2% hits; Potency, µM (top dose mostly 46.1 µM), for the others: at the highest dose activity, negative = inhibition, hits mostly inhibitors; HepG2 CAGA-GFP TGF-b/SMAD3 reporter, GFP fluorescence, 18 h; TGF-beta stimulated, 500 pg/mL final; note: % is set by controls: 0 for no effect and ±100 for the full control effect; nearly all actives have a fitted effect of over 65% in size
#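 First, reporter cells (HEPG2 CAGA-GFP) rested 2 h at 37 degrees C. Next, compounds were pinned in and TGF-beta added to 500 pg/mL final. After 18 h, GFP was imaged per cell and summed per well.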
# ATXN2 expr inh: ATXN2 expression inhibition | Potency, µM (titrated, usually from 57 µM), for the others: at the top dose activity change, negative = inhibition, most hits filed as inhibitors | 360,000 compounds, 0.72% hits | HEK-293 ATXN2-luciferase reporter, luminescence, 24 h | AID 1745845; note: % is set by controls: 0 for no effect and ±100 for the full control effect; nearly all actives have a fitted effect of over 55% in size
#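 ATXN2-luciferase reporter cells (luciferase flanked by upstream and downstream ATXN2 gene portions) were treated 24 h at 37 °C with compounds at up to 57 uM. SteadyGlo luminescence gave expression; GF-AFC fluorescence gave viability.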
# HepG2 tox: kills HepG2 cells in TGF-b inhibitor counter-screen. HepG2 CAGA-GFP viability, ATP luminescence, 18 h. Potency, µM (doses to about 46.1 µM), for inactives: at the top dose activity change, negative = cytotoxicity, most hits filed as cytotoxic. 410,000 compounds, 0.76% hits
#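 HepG2 CAGA-GFP cells (1000/well, DMEM with 1% FBS) received compound, then TGF-beta at 500 pg/mL final, and were incubated 18 hours at 37 degrees C. Viability was read by CellTiter-Glo luminescence. Media-only wells were set as complete cell-killing and DMSO as no toxicity.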
# GLP1R ag: activates the human GLP-1 receptor; P43220; HEK293 GLP-1R CRE-luciferase, luminescence, 4-6 h; cells express a hypersensitive GLP-1R form; Potency, µM (series often up to 45.6 µM), for the others: at the top dose activation, actives largely listed as activators; 380,000 compounds, 0.007% hits; AID 624172; note: % of control where 0% means no effect
# Numbers without * were called inactive; i = inactive; ? = inconclusive; . = not tested or not shown. In the library only some 3.7% were active in any assay of this set; here they are far more common. Calls come from the whole dose curve; as a rule, active = well fitted curve in the direction sought with a large enough effect; inconclusive = small, poorly fitted or top-dose-only effect, or another doubt; inactive = no such curve, though single readings can be large; an effect the other way counts as inactive or inconclusive. Potency is the fitted concentration of half-maximal effect.
SMILES,ATXN viability,GLP1R inv ag,TGFb SMAD3 inh,ATXN2 expr inh,HepG2 tox,GLP1R ag
Cc1ccc(C)c(CN2C(=O)c3ccccc3S(=O)(=O)c3ccc(C(=O)NCCCN4CCCC(C)C4)cc32)c1 (stereo not drawn),.,?,.,.,11µM*,.
CNC(=S)N1N=C(c2ccc(C)cc2)CC1c1ccc(OC)cc1 (stereo not drawn),i,10µM*,16%,5%,4%,-3%
COc1cccc(N2CCN(C(=O)CCc3c(C)nc4c(c3C)c(=O)n(C)c(=O)n4C)CC2)c1,i,0%,1%,-1%,-2%,1%
Cc1ccc(C)c(OCc2cc(C(=O)NC3CCN(Cc4ccccc4)CC3)no2)c1,i,2.2µM*,?,-18%,-71%,-1%
COc1ccc(CNc2ncc(-c3ccc(F)cc3)n2C)c2ccccc12,i,?,?,2µM*,-43%,1%
CSC(SC)=C(C#N)C(=O)c1ccccc1,.,?,?,22µM*,-134%,-1%
O=C(N/N=C/c1ccc(O)cc1O)/C(=C/c1ccccc1)CCO,?,-13%,?,10µM*,-26%,0%
O=C(Cn1sc2ccccc2c1=O)Nc1ccc(F)cc1,.,?,18µM*,?,22µM*,-5%
Cc1ccc(Sc2ncccc2COC(=O)Nc2ccccc2)cc1,i,7.9µM*,0%,-14%,-8%,0%
Oc1cc2cc(-c3csc(-c4ccc(F)cc4)n3)ccc2[nH]1,.,.,-16%,.,-46%,.
O=C(Nc1ccncc1)Nc1cccc(Cl)c1,i,?,-12%,-19%,-24%,-4%
COc1ccc(Cl)cc1NC(=O)c1c(NCc2cccnc2)sc2c1CCC(C)C2 (stereo not drawn),.,-19%,8.9µM*,.,10µM*,.
Cc1ccc2nc(SC(C(=O)Nc3ccc(F)cc3)c3ccccc3)[nH]c2c1 (stereo not drawn),i,5.6µM*,?,-11%,-50%,-18%
CCN(CC)CCOC(=O)c1ccc(NC(=O)c2nn(-c3ccc(C)cc3)c(=O)c3c2c2ccccc2n3C)cc1,.,0%,4.5µM*,.,3.5µM*,.
CCOc1ccc(NC(=O)c2c(NCc3cccnc3)sc3c2CCC(C)C3)cc1 (stereo not drawn),.,9%,13µM*,.,-41%,.
COc1ccc(OC)c(NC(=O)Nc2c(C)n(C)n(-c3ccccc3)c2=O)c1,i,0%,-16%,7%,-37%,.
CCc1cccc(NC(=O)C2CCCN(c3ncnc4c3nc3n4CCCCC3)C2)c1 (stereo not drawn),?,6.3µM*,-21%,?,-27%,8%
CCOC(=O)C1(CCOc2ccccc2)CCN(Cc2cccc(-n3cccn3)c2)CC1,?,5µM*,?,.,-9%,-4%
Cc1nc2ccn(Cc3cccs3)c(=O)c2cc1C(=O)N1CCN(c2ccccc2F)CC1,.,-25%,20µM*,.,-22%,.
CC1(C)CC(=O)C=C(C#CC2(O)CCCCC2)C1,16µM*,?,?,?,10µM*,-6%
OCC1(Cc2ccc(Cl)cc2)CCN(Cc2ccc(F)c(F)c2)CC1,i,7.9µM*,-11%,-11%,-23%,-4%
O=C(N/N=C/c1ccccc1O)c1ccc2c(c1)OCO2,i,?,-26%,?,-13%,11%
Cc1ccc(CNc2ncnc3sc(C(=O)N4CCCC(C(N)=O)C4)c(C)c23)o1 (stereo not drawn),i,.,.,.,.,.
CCCCN(CC)CCCNC(=O)c1ccc2c(c1)N(Cc1ccc(C)cc1)C(=O)c1ccccc1S2,.,?,14µM*,.,11µM*,.
CCOC(=O)N1CCN(/[N+]([O-])=N/OCOC)CC1,.,.,-5%,.,2%,.
SMILES,ATXN viability,GLP1R inv ag,TGFb SMAD3 inh,ATXN2 expr inh,HepG2 tox,GLP1R ag
CCc1cccc(CC)c1NC1=NS(=O)(=O)c2ccccc21,i,-4%,11%,3%,-8%,.
Oc1ccccc1C1C=C(c2ccc3c(c2)OCO3)NC(c2cccc(Cl)c2)N1 (stereo not drawn),.,.,?,.,-39%,.
COc1ccc(C)cc1NC(=O)NC1CC(=O)N(c2ccc3c(c2)OCCO3)C1 (stereo not drawn),i,?,-21%,.,11µM*,-6%
O=C1C=C(CO)OCC1=O,.,.,.,.,.,-1%
COc1ccc2c(c1)-c1nc(-n3ncc(C(=O)N(C)CCO)c3C3CC3)ncc1CC2,i,.,.,.,.,.
COc1ccc(CCNC(=O)CCn2c(=O)c3ccccc3n(Cc3cc(C)ccc3C)c2=O)cc1OC,i,-19%,25%,2%,3%,-1%
Cc1ccn2c(Cc3ccccc3)c(-c3ccc(Br)cc3)nc2c1,14µM*,?,9%,0%,-2%,-3%
CCN1C(=O)C(CC(=O)Nc2ccc(Br)cc2)N(CCCc2ccccc2)C1=S (stereo not drawn),?,2µM*,?,?,-111%,-10%
O=C(Nc1ccn(CCCNCCN2CCOCC2)c(=O)n1)OCc1ccccc1,i,-12%,20%,-9%,11%,-1%
CCOC(=O)N1CCN(Cc2nc3cc(NC(=O)CC)ccc3n2C(C)C)CC1,.,?,8.9µM*,.,-23%,.
COc1ccc(O)c(CN2CCC3(CCC(CNC(=O)c4ccco4)O3)CC2)c1 (stereo not drawn),i,.,.,.,.,.
O=C(CCCOc1ccccc1)Nc1cccc(S(=O)(=O)N2CCOCC2)c1,i,-27%,-7%,-16%,1%,0%
Cc1nc2ccccc2c2oc(C(=O)NCc3ccccn3)cc12,i,0%,12%,-13%,-8%,-6%
COc1ccc(CC(=O)Nc2ccc3nc(Nc4cccc(Cl)c4)cc(C)c3c2)cc1,i,7.9µM*,?,?,-20%,-11%
Cc1nc2ccn(Cc3ccco3)c(=O)c2cc1C(=O)NCc1ccc(F)cc1,.,?,-23%,.,2%,.
